Results: PubChem BioAssay (NCATS)
Results filed as inconclusive are left out. Activity calls are given as the source filed them. Unless noted, the call rests on the fitted dose curve; in most records, active means well fitted curve in the direction sought with a large enough effect; inconclusive means small, poorly fitted or top-dose-only effect, or another doubt; inactive means no such curve, though single readings can be large; an effect the other way counts as inactive or inconclusive.

Experiments:
[1] = AP1 Signaling Pathway (AID 357; active means well fitted curve in either direction with a large enough effect, not every such curve was filed as active; further: on the % scale 0 is the no-effect control and ±100 the full control effect); details: ME-180 AP-1-bla reporter, EGF-induced, beta-lactamase ratio, 5 h; at 38 µM (top of the series)
Summary of the method: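 AP-1-bla ME-180 cells with beta-lactamase reporter under AP-1 response element, stimulated with EC50 EGF; compounds titrated, 5 hours at 37 degrees Celsius. CCF4 read at 460/530 nm ratio; positive and negative modulators judged by AC50.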

[2] = NFAT Signaling Pathway (AID 444; active means well fitted curve in either direction with a large enough effect, not every such curve was filed as active;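 further: carbachol stimulus at about its EC50 of 1 µM final; on the % scale 0 is the no-effect control and ±100 the full control effect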); details: Jurkat NFAT-bla M1, carbachol, beta-lactamase ratio, 5 h; at 38 µM (top of the series)
Summary of the method: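 Jurkat cells carrying an NFAT-driven β-lactamase reporter and co-transfected muscarinic M1 receptor were treated with compound plus carbachol (1 uM final, an EC50 level) for 5 h at 37 °C. CCF4 loading followed for 1 h at RT; 460/530 nm ratio gave %activity.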

[3] = Stat Signaling Pathway (AID 446; active means well fitted curve in either direction with a large enough effect, not every such curve was filed as active;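 further: ME-180 cervical cancer cells given 40 pM IL-6 alongside compound; SIE-controlled beta-lactamase reporter measured as 460/530 nm FRET emission ratio; on the % scale 0 is the no-effect control and ±100 the full control effect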); details: ME-180 SIE beta-lactamase reporter, IL-6 stimulated, 5 h; at 38 µM (top of the series)
Summary of the method: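 Reporter line: ME-180 cervical carcinoma, SIE-beta-lactamase. Treatment: compound with 40 pM IL-6, 5 hrs, 37 C, in low-serum OPTI-MEM with 10 mM HEPES pH 7.3. Detection: 460/530 nm fluorescence.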

[4] = molecular target: Glucocorticoid receptor (Homo sapiens) (UniProt P04150); assay: GR-GFP Redistribution (AID 450;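 active means compounds whose dose series gives a full or clear partial fitted curve of increased nuclear translocation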; further: potency means the concentration at half of the fitted maximal effect); details: U2OS GR-GFP nuclear translocation, laser cytometry, 2 h
[5] = molecular target: Glucocorticoid receptor (Homo sapiens) (UniProt P04150); assay: GR-EFC Redistribution (AID 451; calls by dose curve; further: potency means the concentration at half of the fitted maximal effect); details: CHO-K1 GR-EFC translocation, beta-gal luminescence, 2 h
Summary of the method: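 CHO-K1 cells stably expressing nuclear-localized β-gal enzyme acceptor and GR fused C-terminally to the enzyme donor fragment; ligand-driven nuclear translocation restores β-gal by complementation. Compounds titrated up to 46 uM final, 2 h at 37 °C; luminescence read.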

[6] = molecular target: Mitogen-activated protein kinase 10 (Mus musculus) (UniProt Q61831); assay: JNK3 AlphaScreen Assay (AID 530; active means well fitted curve in either direction with a large enough effect, not every such curve was filed as active;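 further: kinase came from lysate of stimulated human HepG2 cells; signal reports phosphorylation of biotinylated GST-cJun 1-79 at Ser73 with 10 µM ATP; on the % scale 0 is the no-effect control and ±100 the full control effect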)
Summary of the method: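 JNK3 came from HepG2 lysates pre-activated with IL-1beta and TNF-alpha and phosphorylated biotinylated GST-cJun (1-79) at 10 uM ATP, pH 7.6, room temperature. Compounds were titrated. AlphaScreen signal used anti-phospho-cJun (Ser73) antibody.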

[7] = molecular target: 3',5'-cyclic-AMP phosphodiesterase 4B (Homo sapiens) (UniProt Q07343); assay: qHTS Assay for Inhibitors of PDE-IV (AID 607; active means well fitted activation curve with a large enough effect in the main read-out, with a control signal flat, not every such curve was filed as active; further: % of control where 0% means no effect)
Summary of the method: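 Cell-based read-out of cAMP via a modified cyclic nucleotide-gated channel and membrane potential dye (535/590 nm) in HEK293 cells expressing PDE4 endogenously. Compounds tested up to 22.9 uM final; 100 uM RO 20-1724 reference.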

[8] = qHTS Assay for Identification of Small Molecule Agonists for Thrombopoietin (TPO) Signaling Pathway (AID 917); further: on the % scale 0 is the no-effect control and ±100 the full control effect
Summary of the method: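 Luminescence from a Glycoprotein IIb promoter–driven luciferase reporter served as read-out in murine Ba/F3 cells carrying the human TPO receptor. Cells, deprived of IL-3 overnight, received compounds with 26 pM TPO and were incubated 24 hrs at 37 C.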

[9] = molecular target: Muscarinic acetylcholine receptor M1 (Rattus norvegicus) (UniProt P08482); assay: qHTS Assay for Antagonists of Acetylcholine Muscarinic M1 Receptor: Measurement of IP-One Response (AID 944); further: nearly all actives have a fitted effect of over 75% in size
Summary of the method: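 CHO cells expressing rat M1 receptor, recovered overnight, were pre-incubated 10 min with compound, then stimulated 30 min with carbachol at EC80 (200 nM) in LiCl-containing buffer, pH 7.4. IP1 accumulation was read by HTRF (620/665 nm).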

[10] = molecular target: Pyruvate kinase (Leishmania mexicana) (UniProt Q27686); assay: qHTS Validation Assay for Inhibitors of Leishmania Mexicana Pyruvate Kinase (AID 945);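 further: 0% = DMSO only neutral control wells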
Summary of the method: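 Read-out: luminescence from PKLight stop/detection reagent, data normalized to DMSO. Reaction: 0.2 nM E451W LmPYK, 0.5 mM PEP, 0.1 mM ADP, pH 7.2, 1 h room temperature.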

[11] = molecular target: Pyruvate kinase PKM (Homo sapiens) (UniProt P14618); assay: qHTS Assay for Activators of Human Muscle Pyruvate Kinase (AID 954; active means well fitted curve in the direction sought with a large enough effect, not every such curve was filed as active;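 further: 0% = uninhibited enzyme and -100% = no enzyme or full thiadiazolimine inhibition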)
Summary of the method: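 Human PKM2 activity is measured as ATP generation, detected by luciferase-coupled luminescence. The enzyme (0.1 nM) acts on 0.5 mM PEP and 0.1 mM ADP for 1 h at ambient temperature; data are normalized to uninhibited and full-inhibition wells.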

[12] = molecular target: alpha-glucosidase (Oryza sativa, rice) (UniProt Q653V4); assay: Counterscreen for Glucocerebrosidase Inhibitors: qHTS Assay for Rice alpha-Glucosidase at pH 5.0 (AID 997);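 further: 0% = full activity with enzyme and -100% = basal without enzyme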
Summary of the method: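 Rice alpha-glucosidase (4 nM final) with 400 uM 4-methylumbelliferyl-alpha-D-glucopyranoside in citrate buffer pH 5.0, 20 min at room temperature, stopped at pH 10; fluorescence 365/440 nm, compounds 0.7 nM–77 uM, AC50 from Hill fits.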

[13] = Validation of Assay for Modulators of Lamin A Splicing (AID 1459; active means well fitted curve in the direction sought with a large enough effect in the signal ratio; the % refers to the signal ratio;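 further: cells exposed to compound for two days before reading; 0% is about no effect; ratio rise marks activators and ratio drop marks inhibitors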)
Summary of the method: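 HeLa S3 lamin A-EGFP/DsRed2 stable clone, 600 cells/well, Opti-MEM 2% FBS; compounds by pin tool; 48 hrs, 37 °C/5% CO2; Acumen 488 nm scan, objects 10-100 um; GFP/RFP intensity ratio.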

[14] = molecular target: DNA repair nuclease/redox regulator APEX1 (Homo sapiens) (UniProt P27695); assay: qHTS Validation Assay for Inhibitors of the Human Apurinic/apyrimidinic Endonuclease 1 (APE1) (AID 1705)
Summary of the method: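 qHTS, 1536-well. APE1 + cpd 15 min RT → 50 nM TAMRA/BHQ-2 THF-abasic dsDNA substrate → kinetic fluorescence, 3 reads/60 s; delta(read3−read1) = reaction progress. No-enzyme buffer = negative control.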

[15] = Counterscreen for APE1 Inhibitors: Fluorescent Dye Displacement Validation Assay (AID 1707);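 further: plate controls were ThO with dsDNA and no compound for no effect and ThO without dsDNA for full effect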
Summary of the method: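 Compounds are scored by their ability to displace Thiazole Orange (250 nM) from a 50 nM TAMRA-tagged duplex bearing a tetrahydrofuran abasic site. Buffer is 50 mM Tris-HCl pH7.5, 50mM NaCl, 2 mM MgCl2, 0.01% Tween-20.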

[16] = molecular target: Endonuclease 4 (Escherichia coli (strain K12)) (UniProt P0A6C1); assay: Counterscreen for APE1 Inhibitors: qHTS Validation Assay for Inhibitors of Endonuclease IV (AID 1708); further: on the % scale 0 is the no-effect control and ±100 the full control effect
Summary of the method: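 2 nM enzyme was preincubated with compounds for 15 min at room temperature in 50 mM Tris-HCl pH 7.5, 50 mM NaCl, 2 mM MgCl2, 1 mM DTT, 0.01% Tween-20. 50 nM THF-abasic TAMRA/BHQ-2 duplex substrate started the reaction.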

[17] = qHTS for differential inhibitors of proliferation of Plasmodium falciparum line 7G8 (AID 1815);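 further: parasite growth measured after three days of incubation; plate controls were vehicle wells for no effect and reference inhibitor wells for full effect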
[18] = qHTS for differential inhibitors of proliferation of Plasmodium falciparum line GB4 (AID 1816); details: Potency: Plasmodium falciparum GB4 proliferation inhibition;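 further: parasite growth measured after 72 h incubation; 0% = vehicle DMSO and -100% = reference inhibitor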
[19] = qHTS for differential inhibitors of proliferation of Plasmodium falciparum line 3D7 (AID 1876);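 further: parasite growth measured after three days of culture; 0% = vehicle wells and -100% = reference inhibitor wells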
[20] = qHTS for differential inhibitors of proliferation of Plasmodium falciparum line D10 (AID 1877);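 further: parasites grown with compound for 72 h before DNA staining; plate controls were vehicle wells for no effect and reference inhibitor wells for full effect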
[21] = qHTS for differential inhibitors of proliferation of Plasmodium falciparum line Dd2 (AID 1882); details: Potency: Plasmodium falciparum Dd2 proliferation inhibition;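 further: compound exposure of 72 h on infected erythrocytes; plate controls were DMSO vehicle for no effect and 0.29 µM artemisinin for full effect; nearly all actives have a fitted effect of over 65% in size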
Summary of the method: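 SYBR Green I DNA fluorescence read-out, ex 485/em 535 nm. Signals were normalized to 0.29 uM artemisinin and DMSO wells, then corrected using vehicle-only plates flanking each stack. Parasite growth ran 72 h in erythrocytes before lysis.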

[22] = qHTS for differential inhibitors of proliferation of Plasmodium falciparum line W2 (AID 1883); details: Potency: Plasmodium falciparum W2 proliferation inhibition;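 further: parasites grown with compound for 72 h before lysis and staining; 0% = vehicle wells and -100% = control inhibitor wells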
[23] = qHTS for differential inhibitors of proliferation of Plasmodium falciparum line HB3 (AID 1886); details: Potency: Plasmodium falciparum HB3 proliferation inhibition;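 further: parasites grown with compound for 72 h before SYBR Green readout; plate controls were vehicle for no effect and reference inhibitor for full effect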
[24] = qHTS Assay for Modulators of Human Peripheral Myelin Protein 22 (PMP22) Expression/Activity (AID 1967; active means well fitted curve in the direction sought with a large enough effect in the signal ratio; the % refers to the signal ratio;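 further: 0% = untreated cells and 100% end not stated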)
Summary of the method: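 Luminescence ratio of Pmp22 promoter-driven green luciferase to EF-alpha-driven red luciferase, in engineered mouse MSC80 Schwann cells, served as read-out. Compounds were incubated 24h; untreated cells defined 0% Activity; curves were classified by r2, magnitude and activity.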

[25] = molecular target: ATP-dependent DNA helicase Q1 (Homo sapiens) (UniProt P46063); assay: qHTS Validation Assay for Inhibitors of RecQ-Like Dna Helicase 1 (RECQ1) (AID 2353);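 further: plate controls were DMSO vehicle for no effect and enzyme-free control for full effect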
Summary of the method: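 50 nM RECQ1T1 preincubated 15 min with compound in Tris pH 8.0 buffer with MgCl2, DTT, Tween-20 and 2.5 ug/ml poly(dI-dC); started with 200 nM TAMRA/BHQ-2 forked duplex and 2 mM ATP. Unwinding read as fluorescence (525/598 nm), two reads 2 h apart.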

[26] = Validation screen for small molecules that induce DNA re-replication in MCF 10A normal breast cells (AID 463097); further: 0% is about no effect; nearly all actives have a fitted effect of over 60% in size
Summary of the method: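 Image-based qHTS: normal breast cells are incubated with compound for 48 hr, stained with Hoechst, and scanned for total nuclear fluorescence. Compounds raising the fraction of nuclei with elevated DNA content count as re-replication inducers.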

[27] = Quantitative high throughput screen for delayed death inhibitors of the malarial parasite plastid, 48 hour incubation (AID 488752); further: on the % scale 0 is the no-effect control and ±100 the full control effect; nearly all actives have a fitted effect of over 65% in size
Summary of the method: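 Erythrocytes infected with P. falciparum carrying an integrated firefly luciferase reporter (2% hematocrit, 0.1% parasitemia final) were exposed to compounds in RPMI 1640/0.5% Albumax for 48 h at 37 C, 5% CO2. Growth inhibition was scored as reduced luminescence.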

[28] = molecular target: M-phase phosphoprotein 8 (Homo sapiens) (UniProt Q99549); assay: qHTS Validation Assay for Inhibitors for MPP8 Chromodomain Interactions with Methylated Histone Tails (AID 488949); further: potency means the concentration at half of the fitted maximal effect; nearly all actives have a fitted effect of over 55% in size
Summary of the method: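 50 nM MPP8 + 50 nM b-H3K9me3 peptide, PBS pH 7.4/0.01% Tween-20, 30 min RT; + cpd 30 min RT; + AlphaScreen donor/Ni-chelate acceptor beads 10 ug/mL final, 30 min dark; luminescence read.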

[29] = molecular target: Thyrotropin receptor (Homo sapiens) (UniProt P16473); assay: qHTS Assay for Antagonists of the Thyroid Stimulating Hormone Receptor (AID 488980); further: 0% is about no effect
Summary of the method: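 Readout is cAMP by HTRF competition between cellular cAMP and cAMP-d2 for a cryptate-labelled antibody. Antagonism was assessed in TSHR-transfected HEK293 cells stimulated with 4 nM TSH (EC80, final) in the presence of RO 20-1724.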

[30] = molecular target: Thyrotropin-releasing hormone receptor (Homo sapiens) (UniProt P34981); assay: qHTS for Small Molecule Agonists and Allosteric Enhancers of Human TRH Receptor: Validation Screen for Agonists (AID 493127;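 active means calcium activation more than 3 SD above the typical response in the agonist read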;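 further: intracellular calcium rise by fluo-8 fluorescence before TRH EC20 addition; 0% is about no effect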); details: TRH receptor agonist cell assay; at 2 µM; hits give high values
Summary of the method: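 TRHR-expressing cells were plated overnight in serum-containing medium, then loaded with fluo-8 calcium dye at room temperature for 30 min–1.5 h. After a 10 s baseline, compound was pin-transferred and calcium fluorescence (ex 480/em 530) read kinetically for agonist response.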

[31] = molecular target: Galactokinase (Homo sapiens) (UniProt P51570); assay: qHTS Validation Assay for Inhibitors of Human Galactokinase (GALK) (AID 493189); further: 0% is about no effect
Summary of the method: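 5 nM GALK / 100 uM galactose / 35 uM ATP, 20 mM HEPES pH8.0, 5 mM MgCl2, 60 mM NaCl, 1 mM DTT, 0.01% BSA (final). RT 1 h; Kinase-Glo Plus luminescence.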

[32] = Validation screen for small molecules that induce DNA re-replication in SW480 colon adenocarcinoma cells (AID 504364); further: 0% is about no effect
Summary of the method: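 SW480 cells seeded at 250 per well were exposed to compound or DMSO for 48 hr at 37 C, 5% CO2, then stained with Hoechst for 40 min. DNA content per nucleus was imaged (405 nm ex, 500-530 nm em).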

[33] = molecular target: DNA dC->dU-editing enzyme APOBEC-3G (Homo sapiens) (UniProt Q9HC16); assay: qHTS for inhibitors of Vif-A3G interactions: Validation (AID 588379); further: 0% is about no effect
Summary of the method: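 HeLa cells stably expressing Vif and A3G-eYFP, 700 cells/well, incubated overnight at 37 deg C, then exposed to compound overnight at 37 deg C. Inhibition of Vif-mediated degradation read as increased yellow fluorescence (Ex 488/Em 500-530) by laser-scanning cytometry.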

[34] = test system: Zika virus NS2B-NS3 protease; assay: Primary screen GU AMC qHTS for Zika virus inhibitors (AID 1347154);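 further: 0% = no-inhibitor control and -100% = no-enzyme control; nearly all actives have a fitted effect of over 70% in size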
Summary of the method: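 Unlinked Zika NS2B hydrophilic domain/NS3 protease domain noncovalent complex (25 nM final) in 10 mM Tris-HCl pH 8.0, 0.01% Tween 20, with AMC peptide substrate. Fluorescence (ex 340, em 450 nm) change over 15 min, room temperature; percent inhibition fitted to 4-parameter Hill equation.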

[35] = Primary qHTS for small molecule stabilizers of the endoplasmic reticulum resident proteome: Secreted ER Calcium Modulated Protein (SERCaMP) assay (AID 1508630); further: on the % scale 0 is the no-effect control and ±100 the full control effect
Summary of the method: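 GLuc-SERCaMP-expressing SH-SY5Y cells, pretreated 16 h with compound, are challenged with thapsigargin to empty ER calcium stores; after 4 h, coelenterazine is added directly to the medium and luminescence is imaged.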

Chain of Glucocorticoid receptor (Homo sapiens) (P04150 whole entry, looked up, the tested form may be a part): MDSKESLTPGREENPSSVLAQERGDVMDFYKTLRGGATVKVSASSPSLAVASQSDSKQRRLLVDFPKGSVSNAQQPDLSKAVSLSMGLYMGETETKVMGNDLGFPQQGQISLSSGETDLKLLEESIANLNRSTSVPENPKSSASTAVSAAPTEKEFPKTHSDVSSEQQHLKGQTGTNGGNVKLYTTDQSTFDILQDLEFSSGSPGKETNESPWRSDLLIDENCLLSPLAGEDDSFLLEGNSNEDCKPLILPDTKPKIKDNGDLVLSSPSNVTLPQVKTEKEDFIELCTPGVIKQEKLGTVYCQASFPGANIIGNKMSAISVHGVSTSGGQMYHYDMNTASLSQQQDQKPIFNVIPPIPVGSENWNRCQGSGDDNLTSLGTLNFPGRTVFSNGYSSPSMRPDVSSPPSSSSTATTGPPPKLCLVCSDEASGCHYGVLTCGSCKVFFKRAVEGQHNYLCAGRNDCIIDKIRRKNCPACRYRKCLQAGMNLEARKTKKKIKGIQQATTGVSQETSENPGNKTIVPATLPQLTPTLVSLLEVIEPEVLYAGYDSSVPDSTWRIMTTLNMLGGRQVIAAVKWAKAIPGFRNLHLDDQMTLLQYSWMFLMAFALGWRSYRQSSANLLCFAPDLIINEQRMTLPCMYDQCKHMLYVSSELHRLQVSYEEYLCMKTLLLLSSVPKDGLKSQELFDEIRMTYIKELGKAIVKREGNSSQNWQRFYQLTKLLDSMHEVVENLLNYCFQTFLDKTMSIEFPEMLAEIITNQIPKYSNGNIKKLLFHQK
Chain of 3',5'-cyclic-AMP phosphodiesterase 4B (Homo sapiens) (Q07343 whole entry, looked up): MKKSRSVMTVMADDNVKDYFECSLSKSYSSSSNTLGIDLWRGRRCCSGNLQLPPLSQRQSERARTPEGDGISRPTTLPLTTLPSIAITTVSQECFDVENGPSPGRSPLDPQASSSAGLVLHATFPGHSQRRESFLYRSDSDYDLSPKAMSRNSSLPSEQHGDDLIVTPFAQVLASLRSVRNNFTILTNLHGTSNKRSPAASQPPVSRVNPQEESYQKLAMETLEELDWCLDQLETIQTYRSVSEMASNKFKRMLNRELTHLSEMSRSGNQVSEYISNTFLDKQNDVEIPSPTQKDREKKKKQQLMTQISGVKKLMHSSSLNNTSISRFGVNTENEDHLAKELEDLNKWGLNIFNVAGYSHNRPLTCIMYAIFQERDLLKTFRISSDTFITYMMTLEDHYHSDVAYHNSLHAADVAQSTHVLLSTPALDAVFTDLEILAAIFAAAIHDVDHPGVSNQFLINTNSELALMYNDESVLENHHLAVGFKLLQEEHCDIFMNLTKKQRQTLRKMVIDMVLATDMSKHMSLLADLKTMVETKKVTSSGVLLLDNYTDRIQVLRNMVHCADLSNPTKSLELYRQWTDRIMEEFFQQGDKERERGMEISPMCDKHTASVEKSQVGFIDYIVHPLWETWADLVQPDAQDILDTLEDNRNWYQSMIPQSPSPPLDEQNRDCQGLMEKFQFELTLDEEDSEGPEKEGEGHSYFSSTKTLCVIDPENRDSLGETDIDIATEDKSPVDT
Chain of DNA repair nuclease/redox regulator APEX1 (Homo sapiens) (P27695 whole entry, looked up): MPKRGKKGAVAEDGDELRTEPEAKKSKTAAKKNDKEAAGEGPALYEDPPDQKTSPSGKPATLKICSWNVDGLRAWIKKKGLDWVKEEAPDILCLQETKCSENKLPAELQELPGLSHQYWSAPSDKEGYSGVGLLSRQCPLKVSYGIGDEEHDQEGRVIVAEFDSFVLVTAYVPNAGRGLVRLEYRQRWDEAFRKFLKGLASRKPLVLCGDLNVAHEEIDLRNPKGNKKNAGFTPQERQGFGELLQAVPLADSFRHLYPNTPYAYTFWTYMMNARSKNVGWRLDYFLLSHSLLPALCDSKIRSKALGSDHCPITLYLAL
Chain of DNA dC->dU-editing enzyme APOBEC-3G (Homo sapiens) (Q9HC16 whole entry, looked up): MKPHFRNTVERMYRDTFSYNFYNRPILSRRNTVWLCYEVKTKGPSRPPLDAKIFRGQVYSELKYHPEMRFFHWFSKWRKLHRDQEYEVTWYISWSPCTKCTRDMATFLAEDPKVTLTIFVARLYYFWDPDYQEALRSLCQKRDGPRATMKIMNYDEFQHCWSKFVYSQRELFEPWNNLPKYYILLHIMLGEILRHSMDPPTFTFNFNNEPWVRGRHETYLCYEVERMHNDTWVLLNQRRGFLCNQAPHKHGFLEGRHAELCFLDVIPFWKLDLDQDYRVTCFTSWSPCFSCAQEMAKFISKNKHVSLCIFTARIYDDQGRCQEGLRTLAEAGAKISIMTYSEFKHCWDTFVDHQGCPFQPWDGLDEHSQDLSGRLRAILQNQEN
Chain of Thyrotropin receptor (Homo sapiens) (P16473 whole entry, looked up): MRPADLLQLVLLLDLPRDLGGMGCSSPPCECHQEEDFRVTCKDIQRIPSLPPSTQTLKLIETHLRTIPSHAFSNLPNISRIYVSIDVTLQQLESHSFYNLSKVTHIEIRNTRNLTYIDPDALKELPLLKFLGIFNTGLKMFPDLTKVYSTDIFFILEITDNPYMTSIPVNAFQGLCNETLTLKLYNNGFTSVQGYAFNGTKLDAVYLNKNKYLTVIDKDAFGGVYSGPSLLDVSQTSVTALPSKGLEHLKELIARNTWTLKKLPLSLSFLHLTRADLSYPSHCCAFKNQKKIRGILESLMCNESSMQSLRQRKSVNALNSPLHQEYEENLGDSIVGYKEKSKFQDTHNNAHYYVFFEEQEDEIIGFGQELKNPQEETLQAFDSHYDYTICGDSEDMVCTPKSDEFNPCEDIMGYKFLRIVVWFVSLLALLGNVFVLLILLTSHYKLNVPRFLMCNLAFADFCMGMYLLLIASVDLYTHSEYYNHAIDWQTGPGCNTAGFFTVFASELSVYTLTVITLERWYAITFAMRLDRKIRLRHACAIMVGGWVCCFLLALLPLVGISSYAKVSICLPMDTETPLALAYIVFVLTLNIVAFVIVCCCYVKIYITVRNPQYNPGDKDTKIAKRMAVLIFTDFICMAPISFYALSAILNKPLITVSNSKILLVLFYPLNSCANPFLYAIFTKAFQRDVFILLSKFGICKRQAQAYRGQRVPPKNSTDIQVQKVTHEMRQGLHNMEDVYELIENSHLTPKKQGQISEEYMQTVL
Chain of ATP-dependent DNA helicase Q1 (Homo sapiens) (P46063 whole entry, looked up): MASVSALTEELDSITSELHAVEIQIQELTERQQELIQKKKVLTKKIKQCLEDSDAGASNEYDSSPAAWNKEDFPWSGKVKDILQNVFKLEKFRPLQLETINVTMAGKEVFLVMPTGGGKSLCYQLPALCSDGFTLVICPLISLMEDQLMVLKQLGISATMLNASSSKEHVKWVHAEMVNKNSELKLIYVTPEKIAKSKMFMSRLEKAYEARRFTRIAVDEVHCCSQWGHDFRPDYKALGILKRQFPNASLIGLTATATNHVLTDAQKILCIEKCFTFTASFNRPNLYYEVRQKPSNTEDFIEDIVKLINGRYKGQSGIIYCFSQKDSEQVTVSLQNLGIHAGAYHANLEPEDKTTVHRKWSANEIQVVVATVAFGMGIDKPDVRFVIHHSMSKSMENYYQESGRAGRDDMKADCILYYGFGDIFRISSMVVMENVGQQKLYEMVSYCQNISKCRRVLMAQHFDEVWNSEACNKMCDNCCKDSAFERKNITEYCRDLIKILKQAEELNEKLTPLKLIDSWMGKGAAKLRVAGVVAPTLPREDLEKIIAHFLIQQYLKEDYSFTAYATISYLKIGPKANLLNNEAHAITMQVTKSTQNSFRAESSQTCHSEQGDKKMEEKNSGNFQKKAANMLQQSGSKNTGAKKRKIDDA
Chain of Galactokinase (Homo sapiens) (P51570 whole entry, looked up): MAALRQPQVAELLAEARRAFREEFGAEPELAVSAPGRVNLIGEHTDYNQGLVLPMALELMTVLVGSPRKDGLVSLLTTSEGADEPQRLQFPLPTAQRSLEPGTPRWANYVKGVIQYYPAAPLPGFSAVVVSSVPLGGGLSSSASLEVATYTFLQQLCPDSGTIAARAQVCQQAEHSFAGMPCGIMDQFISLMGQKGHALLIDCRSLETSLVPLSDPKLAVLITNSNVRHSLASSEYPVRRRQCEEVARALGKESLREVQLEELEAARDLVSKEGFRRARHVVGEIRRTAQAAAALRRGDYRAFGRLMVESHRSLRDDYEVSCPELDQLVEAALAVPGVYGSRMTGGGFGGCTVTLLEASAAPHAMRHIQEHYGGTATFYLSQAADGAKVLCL
Chain of M-phase phosphoprotein 8 (Homo sapiens) (Q99549 whole entry, looked up): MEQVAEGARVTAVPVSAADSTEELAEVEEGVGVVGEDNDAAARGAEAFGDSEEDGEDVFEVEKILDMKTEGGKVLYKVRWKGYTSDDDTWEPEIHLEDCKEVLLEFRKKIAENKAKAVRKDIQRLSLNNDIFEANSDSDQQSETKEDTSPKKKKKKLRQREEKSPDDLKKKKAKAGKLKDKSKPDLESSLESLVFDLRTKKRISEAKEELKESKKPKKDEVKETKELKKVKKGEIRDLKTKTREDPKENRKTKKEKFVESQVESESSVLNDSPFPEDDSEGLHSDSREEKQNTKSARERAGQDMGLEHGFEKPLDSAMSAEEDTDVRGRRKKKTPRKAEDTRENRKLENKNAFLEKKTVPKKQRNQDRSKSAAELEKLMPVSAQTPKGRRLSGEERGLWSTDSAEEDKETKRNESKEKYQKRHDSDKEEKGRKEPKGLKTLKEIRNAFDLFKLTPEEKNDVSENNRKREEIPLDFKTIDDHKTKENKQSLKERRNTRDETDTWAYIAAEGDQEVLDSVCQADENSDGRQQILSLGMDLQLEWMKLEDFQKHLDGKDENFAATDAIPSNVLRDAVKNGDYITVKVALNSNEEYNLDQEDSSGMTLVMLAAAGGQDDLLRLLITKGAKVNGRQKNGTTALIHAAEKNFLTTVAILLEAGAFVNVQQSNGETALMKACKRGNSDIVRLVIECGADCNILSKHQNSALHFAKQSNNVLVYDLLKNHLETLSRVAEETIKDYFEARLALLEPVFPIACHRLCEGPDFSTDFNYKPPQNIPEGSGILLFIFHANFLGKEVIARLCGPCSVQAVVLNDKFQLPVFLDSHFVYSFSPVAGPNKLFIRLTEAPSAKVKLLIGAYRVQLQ

CN(C)CCCCSC(=N)N
active: Potency [28] 50.1 µM
inactive: activity change, negative = inhibition [1] 1.82% | activity change, negative = inhibition [2] 1.09% | activity, negative = inhibition [3] -29.5% | Potency [4] > 46 µM | Potency [5] > 46 µM | Potency [6] | Potency [7] | Potency [8] | Potency [9] | Potency [10] | outcome [11] | outcome [12] | outcome [13] | Potency [14] | Potency [15] | Potency [16] | Potency [17] | Potency [18] | Potency [19] | Potency [20] | Potency [21] | Potency [22] | Potency [23] | outcome [24] | Potency [25] | Potency [26] | Potency [27] | outcome [29] | activation [30] 1.19% | outcome [31] | outcome [32] | Potency [33] | Potency [34] | Potency [35]
